In PubChem BioAssay AID720706 (Broad Institute, 2013):
Screen size: about 350,000 compounds; about 5,500 (1.6%) were called active.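 The calls were made as follows: active = significant combined selectivity score with lowered wild-type GFP, culture density cut under 30%, mutant RFP and density less affected; inactive = any of these conditions unmet.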 What follows is part of a selection rich in actives, with near analogues and random picks from the rest.

experiment: GFP drop in mixed WT/humanized-ribosome E. coli culture – GFP/RFP fluorescence, OD600, single point, bacterial rRNA inhibitor project, primary screen (AID 720706); conditions: E. coli WT GFP vs humanized-ribosome RFP mutants, 24 h; GFP signal change (wild-type ribosome): stronger effect = lower value, DMSO median 0, no signal -100; OD600 change: measured here: OD600 growth, DMSO median 0, no signal -100; RFP signal change: measured here: RFP humanized mutant strains, DMSO median 0, no signal -100, concentration not given here

Compound | GFP signal change (wild-type ribosome) | OD600 change | RFP signal change
C[C@@H]1CN([C@@H](C)CO)C(=O)c2cc(NC(=O)Nc3ccc(C(F)(F)F)cc3)ccc2O[C@@H]1CN(C)Cc1ccncc1 | 8.75% (inactive) | -38.7% | 31.2%
O=C(N[C@@H](Cc1ccccc1)C(=O)OCc1ccccc1)c1nc[nH]c1C(=O)N[C@@H](Cc1ccccc1)C(=O)OCc1ccccc1 | 8.68% (inactive) | 15.5% | -0.702%
COc1ccc(CCNc2cc(N3CCN(C(=O)c4ccccc4OC)CC3)ccc2[N+](=O)[O-])cc1OC | 2.05% (inactive) | -0.295% | 6.64%
CCCCn1c(-c2cccc(C)c2)nc2cc3[nH]c(=O)c(C(C)C)nc3cc21 | -29.5% (inactive) | -62% | 13.5%
COc1ccc(S(=O)(=O)NC(C)C(=O)NCc2ccncc2)cc1Cl (stereo not given) | 2.54% (inactive) | 0.925% | -2.25%
CC(NC(=O)Nc1cccc([N+](=O)[O-])c1)c1ccc2c(c1)OCO2 (stereo not given) | -34.5% (active) | -26.4% | -5.09%
COc1ccc(CC2(CO)CCN(Cc3cnn(C)c3)CC2)cc1 | 25.9% (inactive) | 13% | 1.82%
COc1ccccc1NC(=O)N1CC(=O)N2[C@@H](CO)[C@H](c3ccc(C#CC4CC4)cc3)[C@@H]2C1 | -2.35% (inactive) | -11.8% | 0.376%
COc1ccc2c3c(n(C)c2c1)[C@@H](CO)N(C(=O)c1cnccn1)CC31CCN(C(C)=O)CC1 | 4.42% (inactive) | 18.1% | -2.67%
Cc1nn(C(C)(C)C)c(OC(=O)CC(C)C)c1S(=O)(=O)c1ccccc1 | -21.5% (active) | -14.2% | -1.55%
CC(=O)/C(=N\Nc1ccc(Cl)cc1Cl)Sc1cccc2cccnc12 | -8.55% (inactive) | -0.275% | -1.79%
COc1ccc(-c2nn(-c3ccccc3)cc2/C=C\C(=O)N2CCOCC2)cc1[N+](=O)[O-] | -3.42% (inactive) | 3.96% | -1.95%
COc1ccc(-c2nc(N)ncc2-c2ccc(Cl)cc2)c(O)c1 | -4.3% (inactive) | -9.82% | 0.567%
CSCC[C@H](NC(=O)N1CCn2c1nc1ccccc12)C(=O)NC1CCCCC1 | -28.5% (active) | -22.6% | -0.555%
CO[C@@H]1CN(C)C(=O)c2cc(NC(=O)NC3CCCCC3)ccc2OC[C@@H](C)N(C(C)=O)C[C@H]1C | 1.07% (inactive) | 3.15% | -0.812%
COc1ccccc1-c1cnc2c(c1)C(=O)N([C@@H](C)CO)C[C@H](C)[C@@H](CN(C)C(C)=O)O2 | 3.59% (inactive) | 4.33% | -1.79%
COC(=O)c1ccc(COC(=O)CNC(=O)c2cccc(OC)c2)o1 | 3.46% (inactive) | 11.4% | -1.13%
C[C@H]1CCCCO[C@@H](CN(C)S(=O)(=O)c2ccc(Cl)cc2)[C@@H](C)CN([C@@H](C)CO)C(=O)c2cc(NS(=O)(=O)c3cn(C)cn3)ccc2O1 | -1.49% (inactive) | -13.7% | 2.11%
COc1ccc(C2=NN(C(=O)c3ccccc3C(=O)O)C(c3ccccc3O)C2)cc1 (stereo not given) | -9.01% (inactive) | -19.6% | -2.39%
Cc1n[nH]c(=O)nc1N/N=C/c1cccs1 | 12.5% (inactive) | -10.6% | 3.52%

Compound | GFP signal change (wild-type ribosome) | OD600 change | RFP signal change
CC(C)[C@@H]1COCc2cnnn2CCC[C@H](C)C(=O)N1 | 1.6% (inactive) | 7.64% | 1.53%
COc1ccc2c3c(n(C)c2c1)[C@@H](CO)N(Cc1ccccc1OC)CC31CN(CC2CCOCC2)C1 | 2.13% (inactive) | 1.76% | -0.161%
O=C(C1CCC1)N1CC2(C1)[C@H](c1ccccc1)[C@H](CO)N2Cc1nccs1 | 2.78% (inactive) | 3.6% | -2.04%
CCn1c(O)c(N=NC(=O)c2cccc(S(=O)(=O)N3CCCCC3)c2)c2ccccc21 | -23.6% (active) | -16.1% | -4.79%
O=C(NC1CCCCC1)N1CC2(C1)[C@H](c1ccccc1)[C@@H](CO)N2S(=O)(=O)Cc1ccccc1 | -0.158% (inactive) | -18.2% | 1.15%
C[C@H](CO)N1C[C@H](C)[C@H](CN(C)Cc2ccc3c(c2)OCO3)Oc2c(NS(=O)(=O)c3ccccc3)cccc2C1=O | -1.49% (inactive) | 3.3% | -2.6%
O=C(NC(=S)NC1CCS(=O)(=O)C1)c1cccc([N+](=O)[O-])c1 (stereo not given) | 3.91% (inactive) | 8.03% | -1.87%
C[C@@H]1CN([C@@H](C)CO)S(=O)(=O)c2ccc(-c3ccc(F)cc3)cc2O[C@H]1CN(C)C(=O)c1ccccc1F | -8.04% (inactive) | -21% | -3.3%
CC(C)NC(=O)Nc1cccc2c1O[C@@H](CN(C)C(=O)NC(C)C)[C@@H](C)CN(C)C2=O | -0.63% (inactive) | -5.7% | -0.789%
O=C(C[C@H]1CC[C@@H]2[C@H](COC[C@@H](O)CN2Cc2cccc(-c3ccncc3)c2)O1)N1CCOCC1 | -1.04% (inactive) | 0.357% | -4.81%
O=C(CN1CCOCC1)Nc1cccc([N+](=O)[O-])c1 | 31.7% (inactive) | 26.8% | 1.38%
CCOc1ccccc1Nc1ccc(C(=O)O)cc1[N+](=O)[O-] | 1.23% (inactive) | -10.5% | -0.853%
COc1ccc(NC(=O)Nc2ccc3c(c2)C(=O)N([C@H](C)CO)C[C@H](C)[C@@H](CN(C)Cc2ccccc2)OCCCC[C@H](C)O3)cc1 | 2.43% (inactive) | -11% | 1.05%
C/C=C/c1ccc2c(c1)[C@H]1[C@H](CCN1S(=O)(=O)c1cn(C)cn1)[C@H](CO)N2 | 13.7% (inactive) | 27.2% | 4.63%
Cc1onc(-c2ccccc2Cl)c1C(=O)OCC(=O)c1ccccc1 | -21.5% (active) | 3.35% | -2.14%
O=C(c1ccccc1)N1CC(=O)N2[C@@H](CO)[C@H](c3ccc(C#CCC4CCCC4)cc3)[C@@H]2C1 | -0.385% (inactive) | 4.12% | 15.8%
O=S(=O)(c1ccccc1)N1CCc2ccccc21 | 3.46% (inactive) | 1.07% | 1.3%
COc1cc(C(=O)NCC(=O)N2CC=C(c3ccccc3)CC2)cc(OC)c1OC | -28.4% (active) | -22% | 0.011%
CC(C)NC(=O)N1[C@H](C(=O)N2CCc3ccccc3C2)[C@@H](CO)[C@@H]2Cn3c(cccc3=O)[C@@H]21 | -0.919% (inactive) | -4.45% | -2.12%
NNc1nc2c(Cl)cccc2s1 | -27.1% (active) | -15.6% | -0.505%
